Measured values as given in the supplement of paper PMC7156485.
Values without a mark were called inactive.

These compounds were tested on TDF (assay: H1.0 immunofluorescence intensity relative to DMSO (% of DMSO); higher = stronger H1.0 induction, active = 120 or more). Conditions: concentration: 10 µM; 24 h.
Method in brief: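 H1.0 nuclear intensity or cell number is expressed as percent of the plate control, with the median of replicates taken. HCC1569 and TDF cells were treated with compounds at 10 µM for 24 h at 37 °C, in triplicate, then fixed and immunostained for H1.0 with DAPI as a nuclear stain. HCC1569 values were smoothed to correct for positional effects.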
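Also: TDF is a line of transformed human dermal fibroblasts of mesenchymal origin.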

| SMILES | H1.0 immunofluorescence intensity |
| --- | --- |
| COc1cc2c(cc1OC)C1C(=O)c3ccc4c(c3OC1CO2)C=CC(C)(C)O4 (stereo not given) [Degeulin] | 106 |
| c1ccc(-c2[nH]ncc2-c2ccnc3ccccc23)nc1 [TGF-b RI Kinase Inhibitor] | 91 |
| CCCCCCCCCC(=O)NC(CN1CCOCC1)C(O)c1ccccc1.Cl (racemic) | 105 |
| CC1=C(C(=O)O)N2C(=O)C(NC(=O)C(N)c3ccccc3)C2SC1 (stereo not given) [Cephalexin hydrate] | 102 |
| Cc1cnc(NC(=O)C2=C([O-])c3ccccc3S(=O)(=O)N2C)s1.[Na+] [Meloxicam sodium] | 91.1 |
| Nc1ncnc2c1nc(Sc1ccc(Cl)cc1)n2C1OC2COP(=O)([O-])OC2C1O.[Na+] (stereo not given) [8-(4-Chlorophenylthio)-cAMP sodium] | 93.1 |
| CC1=C(CC(=O)O)c2cc(F)ccc2C1=Cc1ccc(S(C)(=O)=O)cc1 [Sulindac sulfone] | 100 |
| CCCCCC=CCC=CCC=CC=CC1CCCC(=O)O1 (racemic) | 98.2 |
| CC(CC(c1ccccc1)c1ccccc1)NC(C)(C)C.Cl (stereo not given) [N-(tert-butyl)-4,4-diphenyl-2-butanamine hydrochloride] | 99.1 |
| CCc1cc(CCC2(C3CCCC3)CC(O)=C(Cc3nc4nc(C)cc(C)n4n3)C(=O)O2)cc(CC)n1 (stereo not given) | 87.6 |
| CC(C)(CN1C(=O)C(Cl)=C(Cl)C1=O)CN1C(=O)C(Cl)=C(Cl)C1=O | 89.8 |
| Cl.Cl.N=C(N)c1ccc(N)cc1 [4-Aminobenzamidine dihydrochloride] | 92.2 |
| CC12CC3CC(C)(C1)CC(N)(C3)C2.Cl [Memantine hydrochloride] | 101 |
| O=C1c2ccccc2-c2n[nH]c3cccc1c23 | 92 |
| O=C(NC1CCNCC1)c1[nH]ncc1NC(=O)c1c(Cl)cccc1Cl | 131 (active) |
| NC(=O)c1ccc(-c2nc(-c3ccc4c(c3)OCO4)c(-c3ccccn3)[nH]2)cc1 | 95.9 |
| CC12CCC(=O)C=C1CCC1C2C(O)CC2(C)C1CCC2(O)C(=O)COC(=O)CCC(=O)[O-].[Na+] (stereo not given) [Hydrocortisone 21-hemisuccinate sodium] | 82.6 |
| Cl.Cl.Cl.NCCC1CCCC(CCN)N1 (stereo not given) [MDL 26,630 trihydrochloride] | 93.7 |

| SMILES | H1.0 immunofluorescence intensity |
| --- | --- |
| OCC(CO)(CO)NCC(O)Cn1c2ccc(Cl)cc2c2cc(Cl)ccc21 (stereo not given) | 125 (active) |
| O=c1[nH]c(=O)c2nc3ccccc3nc2[nH]1 [Alloxazine] | 101 |
| COc1cc2nc(N3CCN(C(=O)C4CCCO4)CC3)nc(N)c2cc1OC (stereo not given) [Terazosin] | 93.9 |
| NCC1OC(OC2C(CO)OC(OC3C(O)C(N)CC(N)C3OC3OC(CN)C(O)C(O)C3N)C2O)C(N)C(O)C1O (stereo not given) [Neomycin] | 100 |
| CC(C)C1NC(=O)C(CCCCN)NC(=O)C(Cc2c[nH]c3ccccc23)NC(=O)C(Cc2ccc(O)cc2)NC(=O)C(C)N(C)C(=O)C(Cc2ccccc2)NC1=O (stereo not given) [Seglitide] | 102 |
| CCCCN1CCC(n2c(=O)[nH]c3ccccc32)CC1.O=C(O)C(=O)O [NS 521 oxalate] | 86.7 |
| COc1ccc(CCN(C)CCCC(C#N)(c2cc(OC)c(OC)c(OC)c2)C(C)C)cc1OC.Cl (racemic) | 89 |
| O=c1[nH]c(=O)n(C2CCCO2)cc1F (stereo not given) [Ftorafur] | 99.6 |
| O=C(O)CN(CCN(CC(=O)O)CC(=O)O)CCN(CC(=O)O)CC(=O)O [Diethylenetriaminepentaacetic acid] | 95.1 |
| CCCCCCCCC=CCCCCCCCCOCC(COP(=O)([O-])OCC[N+](C)(C)C)OC(C)=O (stereo not given) | 94 |
| Cc1nc(Nc2ncc(C(=O)Nc3c(C)cccc3Cl)s2)cc(N2CCN(CCO)CC2)n1 [Dasatinib] | 107 |
| CCCCCC(O)C=CC=CCCCCCCCC(=O)O (stereo not given) | 96.4 |
| CCCCCCCCCCCCCCC[C@@H](O)[C@@H](N)CO [(2S,3R)-2-amino-1,3-octadecanediol] | 120 (active) |
| Cc1cn2cc(C(=O)N(C)CCO)cc(N[C@@H]3CCOc4cccc(C)c43)c2n1 | 94 |
| COc1cc2c(c(OC)c1OC)-c1c(cc(OC)c(OC)c1OC)CC(C)C(C)C2 (stereo not drawn) [R(+)-Schisandrin A] | 91.6 |
| CON(C)C(=O)[C@H](O)[C@H](Cc1ccccc1)NC(=O)c1cc2cc(Cl)ccc2[nH]1 | 88.1 |
| Nc1ccc(S(=O)(=O)Nc2ccnn2-c2ccccc2)cc1 [Sulfaphenazole] | 89.8 |
